# Compounds with a hit are over-represented: about 1.5% of the library has one in this group of screens.
# gsp antagonist – qHTS for Antagonists of gsp, the Etiologic Mutation Responsible for Fibrous Dysplasia/McCune-Albright Syndrome: qHTS; gsp-mutant cells, cAMP HTRF, 30 min; Potency, µM (titrated, usually from 76.9 µM), most hits filed as inhibitors; 0.4% of 340,000 active; calls by dose curve; cell line not stated here;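 note: intracellular cAMP measured with PDE inhibitor Ro 20-1724 present during compound exposure; nearly all actives have a fitted effect of over 65% in size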
#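 G418-selected cells were plated in DMEM/10% FBS for 16-24 h at 37C, then treated with compounds plus the PDE inhibitor […] (300 uM solution added) for 30 min at 37C. Intracellular cAMP was measured by HTRF after 30 min lysis at room temperature.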
# mIDH1 inhibitor – qHTS for Inhibitors of mutant isocitrate dehydrogenase 1 (IDH1): qHTS; Isocitrate dehydrogenase [NADP] cytoplasmic (Homo sapiens), O75874; IDH1-R132H enzyme, NADPH consumption, diaphorase/resazurin fluorescence; AID 602179, 2012; Potency, µM (titrated, usually from 76.6 µM), most hits filed as inhibitors; 0.093% of 390,000 active; note: nearly all actives have a fitted effect of over 65% in size
# Target sequence (O75874 whole entry R132H, stated change not applied): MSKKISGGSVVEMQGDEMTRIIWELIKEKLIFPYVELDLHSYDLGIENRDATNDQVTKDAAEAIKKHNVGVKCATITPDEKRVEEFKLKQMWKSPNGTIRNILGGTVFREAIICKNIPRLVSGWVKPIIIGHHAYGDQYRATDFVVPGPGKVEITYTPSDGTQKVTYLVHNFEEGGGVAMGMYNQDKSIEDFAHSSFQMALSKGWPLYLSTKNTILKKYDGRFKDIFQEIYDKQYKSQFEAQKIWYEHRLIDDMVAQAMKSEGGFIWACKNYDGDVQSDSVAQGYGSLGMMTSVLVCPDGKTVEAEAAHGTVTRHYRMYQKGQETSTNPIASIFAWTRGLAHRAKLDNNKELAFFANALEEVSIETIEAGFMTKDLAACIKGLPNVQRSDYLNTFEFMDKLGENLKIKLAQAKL
#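 IDH1-R132H (0.5 ug/mL) preincubated 30 min with compound, then NADPH (0.016 mM) and alpha-KG (2 mM) added; 80 min at RT, pH 7.5. Remaining NADPH coupled via diaphorase/resazurin to fluorescence (540/590 nm); concentration-response curves normalized to no-enzyme control.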
# gsp ag – qHTS for Agonist of gsp, the Etiologic Mutation Responsible for Fibrous Dysplasia/McCune-Albright Syndrome: qHTS; gsp mutant cells, cAMP HTRF, 30 min; Potency, µM (doses to about 76.9 µM), usual class: activators; 0.13% of 340,000 active; AID 624287, 2012; active = well fitted activation curve with a large enough effect; inconclusive = small, poorly fitted or top-dose-only effect, or another doubt; inactive = no such curve, though single readings can be large or run the other way; cell line not stated here;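 note: phosphodiesterase inhibitor Ro 20-1724 added with compounds to block cAMP breakdown; nearly all actives have a fitted effect of over 60% in size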
#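 Cells stably selected in G418 were plated at 2000/well, grown 16-24 hr, then given compounds in DMSO with the PDE inhibitor […] (300 uM solution added) for 30 min at 37C; cAMP was read by HTRF.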
# IL-2 act – qHTS of IL-2 Activators; AID 652025, 2013; IL-2 activation reporter assay, cell-based qHTS; stimulated with anti-CD3/CD4/CD28 beads; in transgenic mouse T cells; activation, % (series mostly up to about 46 µM); 0.065% of 360,000 active; in the data active = activation above about 50%; inconclusive = mostly about 30% to 49%
#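 Using fluorescent plate cytometry, EGFP and DsRed are detected in transgenic mouse T cells stimulated 18 h at 37 degrees C with antibody-coated beads after 60 min compound pretreatment.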
# BRCA1 expr act – qHTS Assay to Identify Small Molecule Activators of BRCA1 Expression; AID 624202, 2012; 1.1% of 380,000 active; MCF7-BRCA1-FFLuc reporter, luminescence, 48 h; response scale: scaled: vehicle 0%, 10 µM genistein 100%; Potency, µM (series often up to 46.1 µM), hits mostly activators; note: nearly all actives have a fitted effect of over 80% in size
#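 Using MCF7 cells harboring a BRCA1 firefly luciferase reporter, plated 2 h before compound pinning, the screen measured luminescence after 48 h incubation. Responses were normalized to DMSO and 10 microM genistein, then fitted for concentration-effect.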
# Hits are given with their value; . = inactive; ? = inconclusive; / = no result given; [ ] = remark or other dose. Unless noted, calls come from the whole dose curve; as a rule, active = well fitted curve in the direction sought with a large enough effect; inconclusive = small, poorly fitted or top-dose-only effect, or another doubt; inactive = no such curve, though single readings can be large; an effect the other way counts as inactive or inconclusive.
SMILES,gsp antagonist,mIDH1 inhibitor,gsp ag,IL-2 act,BRCA1 expr act
O=C(c1cccs1)N(Cc1ccco1)c1ccc(O)cc1,/,/,/,/,.
O=C(Cc1ccc(OCCCCc2ccccc2)cc1)NO,/,/,/,/,.
CCN(CC)C(=O)N1CCN(/[N+]([O-])=N/Oc2ccc([N+](=O)[O-])cc2[N+](=O)[O-])CC1,/,/,/,/,.
CN(C)c1ccc(C#Cc2ccc3cc(CCCO)oc(=O)c3c2)cc1,.,.,.,.,3.2µM
Cc1ccccc1CNC(=O)Cc1ccccc1[N+](=O)[O-],.,.,.,.,14µM
CCOC(=O)C1=CCN(S(=O)(=O)c2ccccc2Cl)C1c1ccccc1 (configuration not stated),/,/,/,.,.
O=C1/C(=C/c2ccc(Br)cc2)Oc2cc(O)ccc21,.,.,.,.,.
CCOc1cccc(-c2csc(C3COc4ccccc4O3)n2)c1 (configuration not stated),.,.,.,.,5µM
COc1ccc2c(c1)c(=O)oc1cc(O)ccc12,.,.,?,.,?
CCc1ccc(NC(=O)c2ccccc2Br)cc1,/,.,.[15.4 µM],.,3.2µM
c1ccc2c(c1)ncn2CCCOc1ccc2c(c1)CCC2,28µM,.,.,.,.
CCOC(=O)c1c(NC(=O)CN2CCOCC2)sc2c1CCCC2=O,.,.,?,.,.
Cc1ccc(/C=N/NC(=O)c2cccs2)s1,.,.,.,.,11.2µM
Brc1ccc(-c2csc(N3CCOCC3)n2)cc1,.,.,.,.,11µM
O=C(NC(=S)NC1CCCCC1)c1ccc(F)cc1,.,.,?,.,11µM
CNc1c(Br)cc(C(O)C2=CCc3ccccc32)cc1Br (configuration not stated),/,/,/,/,.
Cc1ccc(COn2c(-c3ccc(Cl)cc3)nc3ccc([N+](=O)[O-])cc32)cc1,.,.,.,.,10µM
CC(C)=CCc1c2c(c3occ(-c4ccc(O)cc4)c(=O)c3c1O)C=CC(C)(C)O2,.,.,/,.,.
CCOC(=O)c1sc(-c2ccc(OC)cc2)cc1N,.,.,.,.,?
CCCCCCCCNc1ncnc2ccccc12,0.89µM,.,.,.,.
CCOc1ccc(-c2nnc(N3CCCCC3)c3ccccc23)cc1,50.1µM,.,.,.,.
COc1ccc(C2CC2C(=O)c2ccccn2)cc1 (configuration not stated),.,.,.,.,8.9µM
Cc1ccc(C)c(N2CCN(C(=O)CCn3c(=O)[nH]c4ccccc4c3=O)CC2)c1,/,.,/,/,/
CC(=O)Nc1cc(NC(C)=O)c(N=Nc2ccccc2)cc1C,.,.,.,.,3.55µM
CC(C)NC(=O)c1ccc(-c2ccccc2C(F)(F)F)o1,.,.,.,.,11.2µM
SMILES,gsp antagonist,mIDH1 inhibitor,gsp ag,IL-2 act,BRCA1 expr act
CCn1c2ccccc2c2cc(NC(=O)N3CCOCC3)ccc21,.,.,.,.,11µM
c1ccc(Cc2nc(-c3ccccn3)no2)cc1,.,.,.,.,5µM
CCCc1cc(C(=O)Nc2cc(C)ccc2O)no1,.,.,.[15.4 µM],.,2.8µM
C=C1Nc2ccccc2C(=O)N1c1ccc(C(=O)N2CCN(C(=O)c3ccco3)CC2)cc1,/,/,/,/,.
O=C(CCCCCN1C(=O)c2cccc3cccc(c23)C1=O)NC1CCS(=O)(=O)C1 (configuration not stated),.,.,.,.,.
CCOC(=O)C1CCN(C(=O)Nc2ccc(OC(F)(F)F)cc2)CC1,.,.,.[15.4 µM],.,13µM
Cc1cc(C)c(S(=O)(=O)N2CCCOC2CNC(=O)C(=O)NCc2ccccn2)c(C)c1 (configuration not stated),11µM,.,.[15.4 µM],.,.
Fc1ccccc1CSc1nnc(-c2cccnc2)o1,.,.,.,.,7.1µM
O=[N+]([O-])c1cc(-c2nc(-c3ccccc3)no2)ccc1NCCc1ccccc1,/,.,/,/,.
Cc1[nH]nc(SCC(=O)N2CCCCCC2)c1[N+](=O)[O-],.,.,.[15.4 µM],.,7.9µM
CNc1cncc(-c2cccc(OC)c2F)n1,/,/,/,.,11µM
CN(Cc1ccccc1)C(=O)c1ccccc1N(C)S(=O)(=O)c1ccccc1,.,.,.[15.4 µM],.,.
Cc1ccccc1-c1cnc(C(O)c2ccc(F)cc2)[nH]1 (configuration not stated),/,/,/,.,?
Cc1ccc(-c2nc(-c3cccnc3)no2)c(C)c1,.,.,.,.,6.3µM
Cc1ccnc(SCC(=O)N2CCc3ccccc32)n1,.,.,?,.,10µM
COc1ccccc1NC(=O)Nc1ccc(N2CCOCC2)cc1,.,.,.,.,7.08µM
COc1ccc(NC(=O)Nc2ccc(Br)c(C)c2)cc1,/,.,.[15.4 µM],.,11.2µM
COc1ccccc1CCC(=O)Nc1ccc2c(c1)c(=O)n(C)n2-c1cccs1,/,/,/,.,.
O=C(CSc1nc2ccccc2nc1Cc1ccc(Cl)cc1)NCCc1ccccc1,/,.,/,/,/
O=C(NNC(=O)c1ccccc1F)c1cccs1,.,.,.[15.4 µM],.,5.6µM
O=C(N/N=C/c1cccc2cccnc12)c1ccccc1O,.,.,.,.,.
C/C(=N\Nc1ncnc2sc(C)c(C)c12)c1ccccn1,.,.,.[15.4 µM],122,.
CCOc1ccccc1NC(=O)c1nn(C)c2c1CSc1ccccc1-2,/,.,/,/,/
Cc1ccc2c(c1)sc1nc(=O)n(-c3cccc(Cl)c3)c(=O)n12,.,.,.,.,1.41µM
CCc1ccc(Oc2cc(C)nc(N)n2)cc1,.,.,.,.,3.2µM
SMILES,gsp antagonist,mIDH1 inhibitor,gsp ag,IL-2 act,BRCA1 expr act
CC(=O)Nc1ccc(S(=O)(=O)Nc2ccc(Cc3ccncc3)cc2)cc1,.,.,.,.,.
O=C(CSc1nnc2ccccn12)N1CCc2ccccc2C1,.,.,?,.,?
Cc1nc2c(cnn2-c2ccccc2Cl)c(=O)n1-c1ccc(N2CCC(C)CC2)cc1,35µM,.,.,.,.
C=Cc1ccc(Cn2nc(-c3ccc(C)c(S(=O)(=O)N(CC)CC)c3)ccc2=O)cc1,/,.,/,/,/
O=C(NC1CCCCC1)C(c1ccco1)N(C(=O)c1csnn1)c1ccccc1 (configuration not stated),.,.,.,.,.
Cc1ccc(-c2noc(C3CCCN(C(=O)c4ccccc4Br)C3)n2)o1 (configuration not stated),.,.,.,.,10µM
CCCn1cnc2c(SCc3ccccc3F)nc(N)nc21,.,.,.,.,10µM
O=C(NCc1cccnc1)c1ccc2sc([C@@H]3O[C@H](CO)[C@H](O)[C@H](O)[C@H]3O)nc2c1,/,/,/,.,.
CCOc1ccc2nc(N3CCN(C(=O)CS(=O)(=O)c4ccc(F)cc4)CC3)sc2c1,/,.,/,/,/

# Compound activity as filed in PubChem.
